Laboratory results: PubChem BioAssay (EPA / NIEHS)
Active and inactive are the calls of the source. The calls were made as follows: active = hit-call score of the fitted dose curve at least 0.9, where 1 is the maximum; inactive = score below 0.9.

Assays:
Details in all cases: mRNA level, 48 h; actives raise or lower the signal
[1] = read-out: Bcl-2 (BID) gene, BID (gene 637); test: LTEA_HepaRG_BID: Life Technologies and Expression Analysis (LTEA) Assay for Bcl-2 (BID) gene using HepaRG (AID 2283476)
How it was run: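 Gain or loss of BID expression is fitted relative to 0.5% DMSO vehicle. Human HepaRG liver cells received a 48 h chemical exposure over an eight-point concentration range.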

Caspase-3 (Homo sapiens) = Caspase-3 (Homo sapiens) (UniProt P42574); test: LTEA_HepaRG_CASP3: Life Technologies and Expression Analysis (LTEA) Assay for cysteine-aspartic acid protease (CASP3) using HepaRG (AID 2283477)
How it was run: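 Expression of CASP3 was quantified by TaqMan qRT-PCR against three housekeeping genes (ACTB, GAPDH, POLR2A), bidirectionally versus 0.5% DMSO. HepaRG cultures received compounds in duplicate, top 100 uM with half-log steps, for 48 h in serum-free induction medium.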

[2] = read-out: Cytochrome P450 (CYP24A1), CYP24A1 (gene 1591); test: LTEA_HepaRG_CYP24A1: Life Technologies and Expression Analysis (LTEA) Assay for Cytochrome P450 (CYP24A1) using HepaRG (AID 2283478)
How it was run: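 mRNA of CYP24A1 quantified by TaqMan qRT-PCR (ACTB/GAPDH/POLR2A normalization) after 48 h chemical exposure of HepaRG cells, top concentration 100 uM, half-log steps, 0.5% DMSO vehicle, duplicates. Curves fitted bidirectionally against DMSO baseline.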

[3] = read-out: Cytochrome P450 (CYP1A2), CYP1A2 (gene 1544); test: LTEA_HepaRG_CYP1A2: Life Technologies and Expression Analysis (LTEA) Assay for Cytochrome P450 (CYP1A2) using HepaRG (AID 2283479);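 as to AC50: TaqMan qRT-PCR transcript level normalized to ACTB GAPDH and POLR2A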
How it was run: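 CYP1A2 transcript measured by TaqMan qRT-PCR against three housekeeping genes after 48-hour chemical exposure of HepaRG cells. Eight-point half-log series topping at 100 uM in 0.5% DMSO, duplicates; gain or loss fitted relative to vehicle.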

[4] = read-out: cysteine-aspartic acid protease (CASP8), CASP8 (gene 841); test: LTEA_HepaRG_CASP8: Life Technologies and Expression Analysis (LTEA) Assay for cysteine-aspartic acid protease (CASP8) using HepaRG (AID 2283480)
How it was run: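 HepaRG, 48 h exposure, duplicate wells; 8 conc, half-log from 100 uM, 0.5% DMSO. Serum-free induction medium. CASP8 mRNA by TaqMan qRT-PCR, norm. ACTB/GAPDH/POLR2A; gain/loss fitted vs DMSO.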

[5] = read-out: Cytochrome P450 (CYP2B6), CYP2B6 (gene 1555); test: LTEA_HepaRG_CYP2B6: Life Technologies and Expression Analysis (LTEA) Assay for Cytochrome P450 (CYP2B6) using HepaRG (AID 2283481)
How it was run: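 CYP2B6 transcript level quantified by qRT-PCR against three housekeeping genes, fitted bidirectionally relative to DMSO. HepaRG cultures received chemicals for 48 h, 8-point half-log series from 100 uM in 0.5% DMSO, duplicate wells, serum-free induction medium.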

[6] = read-out: Cytochrome P450 2C19 (Homo sapiens) (UniProt P33261); test: LTEA_HepaRG_CYP2C19: Life Technologies and Expression Analysis (LTEA) Assay for CYP2C19 using HepaRG (AID 2283482)
How it was run: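 CYP2C19 transcript levels by qRT-PCR, normalized to three housekeeping genes, in HepaRG cells after 48 h chemical exposure. Eight-point half-log series topping at 100 uM, 0.5% DMSO vehicle. Increases and decreases both fitted against DMSO.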

CYP2C9 (gene 1559) = test: LTEA_HepaRG_CYP2C9: Life Technologies and Expression Analysis (LTEA) Assay for CYP2C9 using HepaRG (AID 2283484)
How it was run: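 Cells plated 48 h, switched to serum-free induction medium, then treated in duplicate for 48 h at eight concentrations (max 100 uM, 0.5% DMSO). RNA then analysed by qRT-PCR for CYP2C9; curves fitted in both directions relative to DMSO.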

CYP2E1 (gene 1571) = test: LTEA_HepaRG_CYP2E1: Life Technologies and Expression Analysis (LTEA) Assay for CYP2E1 using HepaRG (AID 2283485)
How it was run: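 Differentiated HepaRG cells were treated in duplicate for 48 h with chemicals in 0.5% DMSO, from 100 uM downward in half-log dilutions. RNA was then analysed by qRT-PCR for CYP2E1 induction or loss.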

CYP2C8 (gene 1558) = test: LTEA_HepaRG_CYP2C8: Life Technologies and Expression Analysis (LTEA) Assay for CYP2C8 using HepaRG (AID 2283483)
How it was run: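 CYP2C8 mRNA induction or loss, by qRT-PCR normalized to ACTB/GAPDH/POLR2A, is read in HepaRG cells after 48 h treatment. Concentrations run from 100 uM down in half-log dilutions, with 0.5% DMSO as vehicle and baseline.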

Measured: AC50

Chain of Caspase-3 (Homo sapiens) (P42574 whole entry, looked up): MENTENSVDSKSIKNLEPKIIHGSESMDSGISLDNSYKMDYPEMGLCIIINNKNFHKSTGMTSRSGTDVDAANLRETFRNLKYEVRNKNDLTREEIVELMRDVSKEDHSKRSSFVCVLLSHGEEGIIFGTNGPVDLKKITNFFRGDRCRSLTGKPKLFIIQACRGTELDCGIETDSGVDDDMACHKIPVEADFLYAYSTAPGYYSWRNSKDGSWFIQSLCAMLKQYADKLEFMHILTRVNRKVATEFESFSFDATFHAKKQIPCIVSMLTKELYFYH
Chain of Cytochrome P450 2C19 (Homo sapiens) (P33261 whole entry, looked up): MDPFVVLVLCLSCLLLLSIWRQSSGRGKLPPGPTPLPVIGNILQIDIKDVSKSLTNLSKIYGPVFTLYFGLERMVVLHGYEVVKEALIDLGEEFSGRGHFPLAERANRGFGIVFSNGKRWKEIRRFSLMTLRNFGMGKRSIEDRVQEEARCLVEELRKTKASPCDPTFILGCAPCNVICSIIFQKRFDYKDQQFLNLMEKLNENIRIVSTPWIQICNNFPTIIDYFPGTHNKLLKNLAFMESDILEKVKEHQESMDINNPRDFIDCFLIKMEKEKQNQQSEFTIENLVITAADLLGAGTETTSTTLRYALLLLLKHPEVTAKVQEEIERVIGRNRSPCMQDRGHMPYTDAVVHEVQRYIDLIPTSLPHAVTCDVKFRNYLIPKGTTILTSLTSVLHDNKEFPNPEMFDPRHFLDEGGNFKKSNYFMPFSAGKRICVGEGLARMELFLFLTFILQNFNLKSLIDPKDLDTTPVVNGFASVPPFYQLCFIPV

O=C1c2c(O)cccc2Cc2cccc(O)c21
active: [3] 18.2 µM
not listed: CYP2C8 (gene 1558)
inactive: all other assays above

CC(C)COC(=O)CCCCC(=O)OCC(C)C
not listed: CYP2C8 (gene 1558)
inactive: all other assays above

O=C1OC(c2ccc(O)cc2)(c2ccc(O)cc2)c2ccccc21
active: [3] 72.4 µM | [5] 84.7 µM | [6] 76.9 µM | CYP2C9 (gene 1559) 82 µM
not listed: CYP2C8 (gene 1558)
inactive: all other assays above

CCCCCCC(CCCCCCCCCCC(=O)OCC(COC(C)=O)OC(C)=O)OC(C)=O (stereo not given)
inactive: all assays above

CCCCCCCCCCCCCCCCO
active: [5] 13.1 µM | CYP2E1 (gene 1571) 50 µM
not listed: [4] | CYP2C8 (gene 1558)
inactive: all other assays above

O=C(O)c1cccnc1
not listed: CYP2C9 (gene 1559) | CYP2C8 (gene 1558)
inactive: all other assays above

CCCCCCCCCC[N+](C)(C)[O-]
active: [5] 34 µM
inactive: all other assays above

Cn1cnc2c1c(=O)[nH]c(=O)n2C
inactive: [1] | Caspase-3 (Homo sapiens)

O=C(N[C@@H](c1ccccc1)[C@@H]1CCCCN1)c1cccc(C(F)(F)F)c1Cl
inactive: [1] | [2] | [3] | CYP2C8 (gene 1558)
active: Caspase-3 (Homo sapiens) 50 µM | [5] 32.7 µM | [6] 78.8 µM | CYP2C9 (gene 1559) 36.1 µM | CYP2E1 (gene 1571) 13.1 µM

CCN(CC)CCOc1ccc(C(=C(Cl)c2ccccc2)c2ccccc2)cc1
active: [5] 3.32 µM | CYP2C9 (gene 1559) 80.9 µM | CYP2E1 (gene 1571) 14.6 µM
not listed: [4] | CYP2C8 (gene 1558)
inactive: all other assays above

COC(=O)CCCC(=O)OC
not listed: [4]
inactive: all other assays above

O=C(O)CN(CC(=O)O)CC(=O)O
active: [3] 45.8 µM
inactive: all other assays above

NC=O
not listed: [4]
inactive: all other assays above

C/C=C/c1ccc(OC)cc1
not listed: [4]
inactive: all other assays above

Cc1c(C)c2c(c(C)c1O)CCC(C)(COc1ccc(CC3SC(=O)NC3=O)cc1)O2 (stereo not given)
active: [3] 15.8 µM | [5] 26.4 µM | CYP2E1 (gene 1571) 25.6 µM
not listed: [6] | CYP2C8 (gene 1558)
inactive: all other assays above

C=CCCCCCCCCCCCC
active: [3] 50 µM
not listed: [4] | CYP2C8 (gene 1558)
inactive: all other assays above

O=C(O)c1[nH]n(-c2ccc(S(=O)(=O)O)cc2)c(=O)c1N=Nc1ccc(S(=O)(=O)O)cc1
active: [3] 14.8 µM
not listed: [2]
inactive: all other assays above

Nc1nc(=S)c2[nH]cnc2[nH]1
inactive: [1] | Caspase-3 (Homo sapiens) | [2] | [4]
active: [3] 3.04 µM | [5] 5.84 µM | [6] 9.48 µM | CYP2C9 (gene 1559) 7.91 µM | CYP2E1 (gene 1571) 5.72 µM

Cc1cc(Cc2ccc(N)c(C)c2)ccc1N
active: [3] 50 µM | [5] 0.823 µM | [6] 11.5 µM | CYP2E1 (gene 1571) 24.6 µM
not listed: [2]
inactive: all other assays above

CCCCC(CC)COC(=O)CCCCCCCC(=O)OCC(CC)CCCC (stereo not given)
active: [5] 30.9 µM
not listed: [4]
inactive: all other assays above

Cc1cc(SC2=C(O)C[C@@](CCc3ccc(N)cc3)(C(C)C)OC2=O)c(C(C)(C)C)cc1CO
active: [3] 0.572 µM | [5] 2.89 µM | [6] 0.972 µM | CYP2E1 (gene 1571) 7.16 µM
not listed: CYP2C8 (gene 1558)
inactive: all other assays above
